# Pol beta inh: inhibitors of human DNA polymerase beta | P06746 | Pol beta primer extension/strand displacement, fluorescence kinetic | Potency, µM (series often up to 114 µM), usual class: inhibitors | 340,000 compounds, 1.3% hits | AID 485314
#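 Reaction started by 50 nM substrate onto compound-treated Pol beta (10 nM, 15 min preincubation, room temperature); plates read at 0 min and 10 min. Normalized concentration-effect data fitted by four-parameter Hill equation.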
# WRN inhibitor: inhibitors of human WRN helicase | 360,000 compounds, 0.46% hits | Q14191 | AID 651768 | WRN helicase unwinding, fluorescent forked duplex, kinetic | Potency, µM (titrated, usually from 114 µM), usual class: inhibitors; note: nearly all actives have a fitted effect of over 55% in size
# Target sequence (Q14191 whole entry, looked up): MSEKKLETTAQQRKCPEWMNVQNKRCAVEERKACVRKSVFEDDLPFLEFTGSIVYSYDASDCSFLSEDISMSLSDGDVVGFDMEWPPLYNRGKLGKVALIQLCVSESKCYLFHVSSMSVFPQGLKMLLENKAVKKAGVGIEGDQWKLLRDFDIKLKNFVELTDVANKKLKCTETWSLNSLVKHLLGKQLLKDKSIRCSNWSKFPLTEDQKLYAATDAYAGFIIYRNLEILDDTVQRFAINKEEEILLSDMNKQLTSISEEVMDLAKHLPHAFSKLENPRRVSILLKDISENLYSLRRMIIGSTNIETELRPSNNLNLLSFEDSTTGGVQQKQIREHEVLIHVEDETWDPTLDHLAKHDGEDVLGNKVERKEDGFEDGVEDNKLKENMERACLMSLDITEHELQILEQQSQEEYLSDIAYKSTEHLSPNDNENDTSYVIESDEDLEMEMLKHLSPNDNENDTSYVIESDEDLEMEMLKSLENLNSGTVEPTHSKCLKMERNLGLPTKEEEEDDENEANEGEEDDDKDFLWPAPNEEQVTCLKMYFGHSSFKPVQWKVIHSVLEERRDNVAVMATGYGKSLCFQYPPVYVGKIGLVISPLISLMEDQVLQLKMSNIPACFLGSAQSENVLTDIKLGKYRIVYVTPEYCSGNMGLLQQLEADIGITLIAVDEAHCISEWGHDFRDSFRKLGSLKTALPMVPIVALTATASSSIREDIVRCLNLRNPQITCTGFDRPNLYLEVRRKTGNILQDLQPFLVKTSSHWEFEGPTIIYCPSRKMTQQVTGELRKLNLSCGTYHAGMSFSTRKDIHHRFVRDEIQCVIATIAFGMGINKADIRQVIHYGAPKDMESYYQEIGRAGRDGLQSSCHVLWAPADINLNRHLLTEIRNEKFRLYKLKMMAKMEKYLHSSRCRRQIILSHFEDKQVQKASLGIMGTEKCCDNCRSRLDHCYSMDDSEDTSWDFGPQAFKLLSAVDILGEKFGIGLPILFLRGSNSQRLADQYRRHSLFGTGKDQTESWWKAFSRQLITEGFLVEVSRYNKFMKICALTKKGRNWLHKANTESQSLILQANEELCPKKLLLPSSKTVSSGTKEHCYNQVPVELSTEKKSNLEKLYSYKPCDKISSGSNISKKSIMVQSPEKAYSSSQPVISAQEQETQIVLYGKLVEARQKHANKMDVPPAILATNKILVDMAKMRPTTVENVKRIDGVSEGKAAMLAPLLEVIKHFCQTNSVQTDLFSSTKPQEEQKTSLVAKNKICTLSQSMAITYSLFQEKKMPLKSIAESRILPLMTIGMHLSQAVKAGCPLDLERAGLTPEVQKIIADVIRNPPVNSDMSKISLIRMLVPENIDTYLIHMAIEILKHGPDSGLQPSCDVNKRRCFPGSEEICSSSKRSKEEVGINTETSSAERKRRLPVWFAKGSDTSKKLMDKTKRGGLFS
#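 Kinetic red-fluorescence monitoring (525/598 nm) tracks WRN helicase activity after 100 nM fluorophore-quencher forked duplex and 2 mM ATP are added to 20 nM enzyme pretreated 15 min at room temperature with compound.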
# PI5P4K alpha inh: PI5P4K alpha (human) kinase inhibition; P48426; PI5P4Kalpha enzyme, ADP-Glo luminescence, 60 min; hits give low values; max response, %; 330,000 compounds, 1.2% hits; AID 652105; active = max response of -50% or lower; inconclusive = between -30% and -50%; inactive = -30% or higher; note: value at the top dose of about 77 µM
#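 ADP-Glo luminescence end-point read after a 60 min room-temperature kinase reaction of PI5P4Kalpha plus substrate, initiated with ATP at 5 microM final. Buffer: 0.038 M HEPES pH 7.4, EGTA, 0.1% CHAPS, 5% DMSO.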
# POLI inh: inhibitors of human DNA polymerase iota; Pol iota fluorescent replication assay, 10 min; Q9UNA4; 390,000 compounds, 1% hits; Potency, µM (series often up to 115 µM), most hits filed as inhibitors; AID 588590
#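 Fluorescent replication assay read twice, at 0 min and 10 min after adding 50 nM (final) substrate. Enzyme (10 nM) and compounds were first incubated 15 min at room temperature; enzyme-free buffer wells were negative controls.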
# POLK inh: inhibitors of human DNA polymerase kappa | 400,000 compounds, 0.53% hits | Q9UBT6 | purified Pol kappa, fluorescent DNA synthesis assay, 10 min | AID 588579 | Potency, µM (doses to about 107 µM), most hits filed as inhibitors
#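 Pol kappa 10 nM + cpd, 15 min RT; start w/ substrate 50 nM final; fluorescence kinetic read, 0 and 10 min. Neg ctrl: buffer, no enzyme.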
# POLH inh: blocks human DNA polymerase eta activity; Potency, µM (doses to about 114 µM), hits mostly inhibitors; recombinant Pol eta, fluorescent DNA replication assay; Q9Y253; AID 588591; 390,000 compounds, 1.2% hits
#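 Fluorescent replication assay: 50 nM final substrate added after a 15 min room-temperature compound preincubation with 10 nM enzyme. Signal taken at 0 min and again at 10 min.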
# Hits are given with their value; . = inactive; ? = inconclusive; / = not tested or not shown; [ ] = remark or other dose. The list is not random: actives were taken first. Their share in the collection is about 2.8%. Unless noted, calls come from the whole dose curve; as a rule, active = well fitted curve in the direction sought with a large enough effect; inconclusive = small, poorly fitted or top-dose-only effect, or another doubt; inactive = no such curve, though single readings can be large; an effect the other way counts as inactive or inconclusive.
SMILES,Pol beta inh,WRN inhibitor,PI5P4K alpha inh,POLI inh,POLK inh,POLH inh
Cc1ccc2nc3sc(C(=O)Nc4c(C)[nH]c(=O)[nH]c4=O)c(N)c3cc2c1,50µM,.,.,.,.,?
CCC1CCCCN1S(=O)(=O)c1ccc(NC(=O)c2nc(SC)ncc2Cl)cc1 (centres undefined),.,/,/,.,.,.
COC(=O)c1ccccc1NC(=O)C1(c2cccs2)CCOCC1,.,/,/,.,.,?
COc1cccc(NS(=O)(=O)c2ccc3[nH]cc(C(=O)NC(C)c4ccccc4)c(=O)c3c2)c1 (centres undefined),40µM,/,/,89µM,?,?
CCCCOc1ccc(-c2c(C#N)c(N)[nH]c(=S)c2C#N)cc1,.,.,-95,.,.,.
Nc1ccc(C(=O)OCCc2ccccc2)cc1,/,.,.,.,.,.
COc1ccc(C2CC(=O)N3CN(c4ccccc4F)CSC3=C2C#N)cc1OC (centres undefined),.,.,-84,?,?,.
O=C1C=CC(=O)C(C2=C3C(=O)N(CCc4ccccc4)CC(=O)N3CCC2)=C1,.,39.8µM,-71.7,?,.,.
Clc1ccccc1Nc1nc2ccccc2o1,/,.,.,.,.,.
O=C(Nc1ccc2nsnc2c1)C1CC1,.,.,.,.,.,.
C=CC[n+]1ccc(/C=C2\C=Cc3cc(C)ccc3N2CC)c2ccccc21,?,40µM,?,?,50µM,.
Cc1coc2c(C)c3oc(=O)c(CCC(=O)N(C)CC(=O)O)c(C)c3cc12,79.4µM,.,.,.,.,20µM
COc1ccccc1/C=N/Nc1nncc2ccccc12,.,.,.,.,.,.
O=C(NCc1ccc2c(c1)OCO2)c1cc2c(s1)CSC2,?,.,-50,.,?,?
O=C(COc1ccccc1F)Nc1ccc(-c2nc3ccccc3s2)cc1,45µM,/,/,.,.,.
Cc1cc(NC(=O)COC(=O)c2ccccc2OCCOc2ccccc2)ccc1Br,/,/,/,?,.,/
COC(=O)C1=CO[C@@H](O[C@@H]2OC(CO)[C@@H](O)[C@@H](O)[C@@H]2O)C2C1CC[C@]2(C)O (some centres undefined),/,.,.,.,.,.
O=C(O)[C@@H]1[C@H]2C[C@H]3c4[nH]c5ccccc5c4CCN3C[C@@H]2CC[C@@H]1O,/,.,.,?,?,79µM
COc1ccc(N2Cc3cccc(C(=O)Nc4ccc(F)cc4)c3C2=O)cc1,6.3µM,/,/,?,?,?
O=C(O)CN1C(=O)N/C(=C\c2cccn2-c2ccc(P(=O)(O)O)cc2)C1=O,/,/,/,?,.,.
S=C(Nc1ccc2nsnc2c1)N1CCCCC1,.,.,.,3.55µM,.,.
CC(=O)OCC1OC(n2cc(F)c(=O)[nH]c2=O)C(OC(C)=O)C1OC(C)=O (centres undefined),/,.,.,.,.,.
CCN1CCC(N(Cc2cccc(OC)c2)C(=O)Nc2ccc(C)cc2Cl)CC1,.,/,/,.,.,.
COc1ccc(NC(=O)CSc2nc(N)c(NC(=O)c3ccccc3F)c(=O)[nH]2)cc1,.,.,.,.,.,.
Cc1cc(O)c(C=O)c2c1C(=O)Oc1c(CO)c(O)c3c(c1O2)C(O)OC3=O (centres undefined),2.2µM,3.5µM,-84,1.1µM,0.79µM,2.8µM
SMILES,Pol beta inh,WRN inhibitor,PI5P4K alpha inh,POLI inh,POLK inh,POLH inh
N#Cc1ccc2c(c1)C[C@]1(c3ccsc3)Oc3c(c(=O)oc4ccccc34)C2O1,2.8µM,/,/,/,/,/
C=CCn1c(CSCc2ccc(Cl)cc2Cl)nnc1SCC(=O)Nc1ccc(C(=O)O)cc1,.,.,-73.9,?,.,.
Nc1c(Br)cc2c([nH]c(=O)c3ccccc32)c1Br,/,.,-66,?,.,?
O=C(Cn1c(SCC(=O)N2CCc3ccccc3C2)nc2ccccc21)NC1CCCC1,89µM,.,/,.,.,.
Cc1cc(NS(=O)(=O)c2ccc(Nc3nc(-c4sc(N)nc4C)cs3)cc2)no1,.,25.1µM,.,3.16µM,25.1µM,10µM
CC(Oc1ccccc1)C(=O)Nc1c(C(=O)Nc2cccc(F)c2)oc2ccccc12 (centres undefined),.,/,/,.,.,.
COC(=O)C1=C(C)N(CCCC(=O)O)C(=O)NC1c1ccccc1OS(=O)(=O)c1ccccc1[N+](=O)[O-] (centres undefined),/,.,-83.9,.,.,.
O=C(N/N=C/c1ccc(O)c(O)c1)c1ccc(CSc2cccc3cccnc23)cc1,3.16µM,?,.,?,?,3.55µM
O=C(Nc1ccc(F)cc1)c1ccc(=O)[nH]n1,.,.,.,.,.,.
CN1CCN(c2ncc3nc(-c4cccs4)c(=O)n(Cc4cccs4)c3n2)CC1,/,/,/,/,.,/
COc1cccc(C(=O)n2nc(-c3cccnc3)nc2NCc2ccc(F)cc2)c1,.,/,/,.,.,.
COc1cc2c(NC3CCN(C)CC3)nc(N3CCCN(C)CC3)nc2cc1OCCCCC(N)=O,/,/,/,.,.,/
C[n+]1c(-c2ccccc2)cc2c(=Cc3ccccc3)c3ccccc3n21,/,?,-50.3,50.1µM,.,.
Cc1cnc2c3c(cc(Cl)c2c1)-c1ccccc1S(=O)(=O)N3,/,/,/,28µM,79µM,/
Cc1cc2c(c(=O)o1)C1O[C@](c3ccsc3)(Cc3cc(C#N)ccc31)O2,10µM,/,/,/,/,/
Cc1nc(N2CCC(C)CC2)c2c(C)c(C(=O)Nc3cccc(C(F)(F)F)c3)sc2n1,.,.,.,.,.,.
COc1ccc(N(CCN2C(=O)c3ccccc3C2=O)C(=O)c2cccc([N+](=O)[O-])c2)cc1,0.159µM,.,.,.,.,?
CCCCn1c(C)cc2c(c1=O)C1O[C@](c3ccsc3)(Cc3cc(OC)c(OC)cc31)O2,.[22.9 µM],/,/,/,/,/
C[N+]1(CC(=O)c2ccccc2)CCc2ccccc2C1 (centres undefined),/,/,/,.,.,/
COc1cc2sc3cc(NCc4ccc(C)o4)ccc3c(=O)c2cc1OC,/,.[11.6 µM],.,22µM,79µM,.
COc1ccc(OC)c(NC(=O)CCNS(=O)(=O)c2ccc3[nH]c(=O)oc3c2)c1,.,.[11.6 µM],.,.,.,?
CCCN1C(=O)/C(=C/c2c(N3CCNC(=O)C3CC(=O)OC)nc3c(C)cccn3c2=O)SC1=S (centres undefined),89µM,/,/,/,/,/
COc1ccc(CCNC(=O)c2cc3c(=O)n4ccccc4nc3n(C3CCCCC3)c2=N)cc1,.,.,.,.,.,.
O=C(CSc1oc(-c2ccco2)nc1S(=O)(=O)c1ccc(Cl)cc1)Nc1ccc(F)cc1,?,/,/,.,.,.
CCN(C(=O)c1cc2c(s1)-c1ccccc1OC2)c1cc(Cl)ccc1OC,?,/,/,.,.,.
CCOc1cccc2cc(-c3nnc(NCc4ccc5c(c4)OCO5)s3)c(=O)oc12,?,.,.,.,.,3.98µM
Cc1ccc(Cn2c(=N)c(C(=O)NCc3ccco3)cc3c(=O)n4ccccc4nc32)cc1,7.94µM,.,.,3.98µM,?,8.91µM
COc1ccccc1-c1ccc(/C=C2/C=C(CC(C)C)OC2=O)o1,25µM,.,.,?,.,.
Cc1ccc(CNS(=O)(=O)c2cc(C(=O)Nc3cccc(C(F)(F)F)c3)ccc2F)cc1,.,/,/,.,.,.
COc1ccc(/C=N/NC(=O)COc2cccc3cccnc23)cc1OC,?,.,.,?,?,?
